The text below walks through data of PubChem BioAssay (NCATS).

“And” between values parts separate entries of the source, which are not always exact repeats. Equal entries are not always repeated. Inconclusive results are not listed. Values without a mark were called inactive. The source made the active and inactive calls. The call rests on the fitted dose curve; in most records, active means well fitted inhibition curve with a large enough effect; inconclusive means small, poorly fitted or top-dose-only effect; inactive means flat fitted curve, though single readings scatter.

Test [1] concerns CRL-7250. Put plainly: Cytotoxic Profiling of Annotated Libraries Using Quantitative High-Throughput Screening (AID 1296008). Further: potency means the concentration at half of the fitted maximal effect. On max response: on the % scale 0 is the no-effect control and ±100 the full control effect. The settings on record: Five cell lines viability, CellTiter-Glo ATP luminescence, 48-72 h; max response: stronger effect = lower value. The essentials:
(§1)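 Compounds were pin-transferred onto cells and incubated 48 or 72 hr at 37 degree Celsius, 95% humidity. CellTiter-Glo was added, plates sat 10 min at room temperature, then ATP-coupled luminescence was imaged as the viability read-out.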

Test [2] has as its system HaCat. The description is as above. The settings on record: Five cell lines viability, CellTiter-Glo ATP luminescence, 48-72 h; max response: stronger effect = lower value. The gist of the method:
as §1
A general note: Cellular ATP, detected with luciferase, serves as a proxy for viable cell number.

The subject of test [3] is KB-3-1. The test is described as above. The settings on record: Five cell lines viability, CellTiter-Glo ATP luminescence, 48-72 h; max response: stronger effect = lower value. The gist of the method: as §1
Test [4] has as its system PC49. Put plainly: qHTS profiling for inhibitors of Plasmodium falciparum proliferation (AID 504749).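 Further: 0% = DMSO vehicle and full inhibition = artemisinin control.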 The settings on record: P. falciparum in erythrocytes, SYBR Green DNA, 72 h; series mostly up to 28.7 µM. The gist of the method:
(§2)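 Quantitative HTS: compounds pinned into medium, infected erythrocytes added (0.3% parasitemia, 2.5% hematocrit), 72 h culture at 37 C under 5% CO2. Saponin/Triton lysis with SYBR Green I, overnight RT, then fluorescence read.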
On the technique in general: In qHTS, concentration-response curves come from the screen itself.

Test [5] relates to SC27B. Described as above. The settings on record: P. falciparum in erythrocytes, SYBR Green DNA, 72 h; series mostly up to 28.7 µM. The essentials: as §2
Test [6] relates to TAB109. The test is described as above. The settings on record: P. falciparum in erythrocytes, SYBR Green DNA, 72 h; series mostly up to 28.7 µM. The gist of the method:
as §2

In test [7] the test system is TAB113. The test is described as above. The settings on record: P. falciparum in erythrocytes, SYBR Green DNA, 72 h; series mostly up to 28.7 µM. The essentials:
as §2

The subject of test [8] is TAB165. The test is described as above. The settings on record: P. falciparum in erythrocytes, SYBR Green DNA, 72 h; series mostly up to 28.7 µM. The essentials: as §2
In test [9] the test system is W2. The description is as above. The settings on record: P. falciparum in erythrocytes, SYBR Green DNA, 72 h; series mostly up to 28.7 µM. The gist of the method:
as §2

For test [10], the system named is HEK293. Put plainly: Cytotoxic Profiling of Annotated Libraries Using Quantitative High-Throughput Screening (AID 1296008). Further: potency means the concentration at half of the fitted maximal effect. On max response: on the % scale 0 is the no-effect control and ±100 the full control effect. The settings on record: Five cell lines viability, CellTiter-Glo ATP luminescence, 48-72 h; max response: stronger effect = lower value. The gist of the method: as §1
Further: nearly all actives have a fitted effect of over 60% in size.

For `CON=C(C(=O)N[C@@H]1C(=O)N2C(C(=O)OCOC(=O)C(C)(C)C)=C(C=Cc3scnc3C)CS[C@H]12)c1csc(N)n1`, the outcome in [1] and in test [2] was inactive. Besides, the max response in test [3] is 0.86%.
On to `NC(=O)c1cccc(-c2cc(Nc3ccc(OC(F)(F)F)cc3)ncn2)c1`, for which the max response in [1] is -7.69% and -0.175%; in test [3] it was -13.5%. Besides, the call in [2] was inactive.
As to `O=C(Nc1ccccc1Br)N[C@@H]1CCN(c2ccc(C(F)(F)F)cn2)C1`, the max response in [1] was -5.42%; in test [2] it was 4.65%.
Regarding `C[N+](C)(C)CCCCCC[N+](C)(C)C`, the compound was classed as inactive in test [4], in test [6] and in test [10]. Further, the Potency entry in [5], in test [7], in test [8] and in test [9] was “inactive” each time. Further, the values for the max response in test [1], in test [2] and in [3] were -5.15%, 2.98% and 21.4%, respectively.
As for `O=c1c(-c2ccc(O)cc2)coc2cc(OC3O[C@H](CO)[C@H](O)[C@H](O)[C@H]3O)cc(O)c12` (some centres undefined), the max response was -31.9% in test [1] and -51.1% in test [2].
For the compound `Cc1cc(OCCCc2c(C(=O)O)n(Cc3cccnc3)c3c(-c4c(COc5ccc(N6CCN([S+](C)(=O)[O-])CC6)cc5)nn(C)c4C)cccc23)cc(C)c1Cl`, the max response in test [1] is -16.6%; in [2], -19.1%.
Take `CC(=O)c1ccc(S(=O)(=O)NC(=O)NC2CCCCC2)cc1`: the compound was called inactive in test [4], in test [10] and in test [2]. Moreover, the Potency entry in test [5], in test [7], in test [8] and in test [9] was “inactive” in each case. Besides, the max response in [1] is -4.5%; in test [3], -6.14%.
On to `CO[C@H]1C[C@@H]2CC[C@@H](C)[C@@](O)(O2)C(=O)C(=O)N2CCCC[C@@H]2C(=O)O[C@H]([C@H](C)C[C@@H]2CC[C@H](OP(C)(C)=O)[C@H](OC)C2)CC(=O)[C@H](C)C=C(C)[C@@H](O)[C@@H](OC)C(=O)[C@H](C)C[C@H](C)C=CC=CC=C1C`, for which the max response in test [1] is -18.4%. Besides, the call in [2] was inactive.
Turning to `CC(C)C(=O)Nc1ncc(-c2cc(C(F)F)nn2-c2c(Cl)cccc2Cl)s1`, the max response was -16.9% in [1] and -19.8% in [2].
As to `N[C@@]1(C(=O)O)CS(=O)(=O)[C@H]2[C@H](C(=O)O)[C@H]21`, the max response was -30.1% in test [1] and -18.8% in test [3]. Further, the result in [2] was inactive.
Turning to `C[C@@H]1CCN(C(=O)CC#N)C[C@H]1N(C)c1ncnc2[nH]ccc12`, the results for the max response in [1] and in [3] were -14.7% and -5.04%, respectively. For the same compound, the Potency in test [2] was 8.33 µM (active).
With `COC(=O)N[C@H](C(=O)N1CCC[C@@H]1c1ncc(-c2ccc(-c3ccc(-c4cnc([C@@H]5CCCN5C(=O)[C@@H](NC(=O)OC)C(C)C)[nH]4)cc3)cc2)[nH]1)C(C)C`, the compound was classed as inactive in [1] and in test [2]. Also, the max response in [3] was 1.64%.
As for `COc1cccc2c1CCCC2CCCN1CCN(C2CCCCC2)CC1` (centres undefined), the Potency in [10] was 14.8 µM (active). Also, the max response in test [2] is -16.8%.
Take `Nc1ncnc2c1nc(Cl)n2[C@@H]1O[C@H](CO)[C@@H](O)[C@@H]1O`: the max response in test [10] is 0.527%. Further, in test [2], the Potency was 14.8 µM (active).
For `CC1(C)S[C@H]2[C@H](NC(=O)[C@@H](N)c3ccc(O)cc3)C(=O)N2[C@@H]1C(=O)O`, the call in test [1], in test [2] and in test [3] was inactive.
On to `CC[C@H]1OC(=O)[C@H](C)[C@@H](O[C@H]2C[C@@](C)(OC)[C@@H](O)[C@H](C)O2)[C@H](C)[C@@H](O[C@@H]2O[C@H](C)C[C@H](N(C)C)[C@@H]2O)[C@](C)(O)C[C@@H](C)CN(C)[C@H](C)[C@@H](O)[C@]1(C)O`, for which the outcome in test [1], in [2] and in test [3] was inactive.
As for `CC(=NNC(=S)N1CCC1)c1ccccn1`, in test [10], the Potency was 0.0042 µM (active).
In the case of `Cc1ccn(-c2ccc(-c3ncco3)cc2)c(=O)c1-c1ccc2nc(N)ncc2c1`, the Potency in test [1] is 1.66 µM (active) and 5.17 µM (active). Besides, the max response is -12.1% and -22.1% in [2]; 0.602% and 6.68% in test [3].
Take `CN(C)Cc1cccc(N=C(c2ccccc2)c2c(O)[nH]c3cc(C(=O)N(C)C)ccc23)c1`: in test [1], the Potency is 20.9 µM (active). Further, the max response in test [2] is -49.2%; in [3], -15%.
As to `Cc1ccc(C(C)(O)c2nc3ccccc3s2)c(C)c1` (centres undefined), the max response is 0.7% in test [1] and 4.83% in test [3].
`O=C1c2c(O)cc(O)cc2O[C@H](c2cc(O)c(O)c(O)c2)[C@H]1O`: the max response was 1.37% in [1], -8.4% in [2] and 4.36% in test [3].
For the compound `Clc1cc(Cl)cc(CNc2ncncc2-c2ccc3c(c2)OCO3)c1`, in test [10], the Potency is 20.9 µM (active).
For `CNC1CCC(N(Cc2cccc(-c3ccncc3)c2)C(=O)c2sc3c(F)ccc(F)c3c2Cl)CC1` (centres undefined), the Potency in [10] is 13.2 µM (active) and 13 µM (active). For the same compound, the compound was called inactive in test [2].
